In the library only some 10% were active in any assay of this set; here they are far more common.
HPGD block = inhibitors of human 15-hydroxyprostaglandin dehydrogenase (HPGD); P15428; purified HPGD, NADH fluorescence kinetic, PGE2 substrate; Potency, µM, for inactives: at the highest dose activity change, negative = inhibition, hits mostly inhibitors; hit rate 4.3% among 150,000; AID 894; also: potency is read from the fitted curve at half-maximal effect
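NADH formation kinetics: reaction with 30 uM PGE2 and 1 mM NAD+ (final), 20 nM enzyme, Tris-HCl pH 8 with Tween 20, after 15 min compound preincubation at room temperature. Fluorescence change, last versus first of five reads.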
PNC inhibitor = perinucleolar compartment assembly inhibition | PC3M PTB-GFP, PNC prevalence imaging, 16 h; stronger effect = lower value | activity change (PNC), negative = inhibition, % at 10 µM | hit rate 3.1% among 140,000 | AID 2417;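 active = readout at or below -70, meaning at least 70% loss of cells showing the perinucleolar compartment, a nuclear body marking cancer cells; inconclusive = readout between -30 and a set limit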;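 also: plate controls were DMSO wells for no effect and camptothecin positive control wells for full effect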
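PC3M cells stably expressing PTB-GFP, 750–1000 cells/well, treated 16 h at 37 °C with compound (23 nl of library stock), in duplicate. After paraformaldehyde fixation and Hoechst stain, imaged at 20x; PNC prevalence scored by image analysis.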
ALDH1A1 inh = blocks purified human ALDH1A1 activity. Potency, µM (highest dose often 75.3 µM), inactives show at the highest dose activity, negative = inhibition, most hits filed as inhibitors. Purified ALDH1A1, NADH fluorescence, propionaldehyde substrate. AID 1030. hit rate 7.3% among 220,000;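 also: potency is read from the fitted curve at half-maximal effect; plate controls were no enzyme wells and a reference inhibitor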
ALOX12 inhib = blocks human 12-lipoxygenase activity; P18054; purified 12-hLO, xylenol orange hydroperoxide absorbance; Potency, µM (top dose mostly 57.1 µM), inactives show at the top dose activity change, negative = inhibition, most hits filed as inhibitors; hit rate 0.12% among 150,000; AID 1452; active = well fitted inhibition curve with a large enough effect; inconclusive = small, poorly fitted or top-dose-only effect; also: potency is read from the fitted curve at half-maximal effect; nearly all actives have a fitted effect of over 55% in size
Target sequence (P18054 whole entry, looked up): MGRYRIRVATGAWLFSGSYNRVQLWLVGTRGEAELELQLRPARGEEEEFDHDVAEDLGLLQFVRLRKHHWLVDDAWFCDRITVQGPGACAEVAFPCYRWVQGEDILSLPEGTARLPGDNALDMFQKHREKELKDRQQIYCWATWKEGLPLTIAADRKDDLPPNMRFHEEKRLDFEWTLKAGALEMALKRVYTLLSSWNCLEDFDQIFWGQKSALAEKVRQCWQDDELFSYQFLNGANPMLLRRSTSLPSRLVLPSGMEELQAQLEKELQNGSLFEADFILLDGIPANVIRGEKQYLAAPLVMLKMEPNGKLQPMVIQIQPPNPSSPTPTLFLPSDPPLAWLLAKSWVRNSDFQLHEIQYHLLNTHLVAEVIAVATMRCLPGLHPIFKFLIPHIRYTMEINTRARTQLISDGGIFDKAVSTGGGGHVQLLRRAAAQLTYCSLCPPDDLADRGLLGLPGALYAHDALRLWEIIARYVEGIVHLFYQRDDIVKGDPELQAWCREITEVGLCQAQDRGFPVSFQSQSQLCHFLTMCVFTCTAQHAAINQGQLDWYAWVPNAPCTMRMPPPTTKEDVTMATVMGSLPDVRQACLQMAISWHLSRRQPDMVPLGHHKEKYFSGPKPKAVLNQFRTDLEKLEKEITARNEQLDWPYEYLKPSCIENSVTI
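150 nM 12hLO, 25 mM Hepes pH 7.0 + 0.01% Triton X-100; cpd preinc 15 min RT; 40 uM arachidonic acid, 30 min RT; Fe-XO 30 min; A573/A405 ratio as read-out.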
LMNA splice mod = modulators of lamin A splicing. HeLa LMNA splicing GFP/RFP minigene ratio, 48 h. Potency, µM (top dose mostly 46.1 µM), inactives show at the highest dose ratio change, negative = inhibition, most hits filed as inhibitors. hit rate 0.01% among 200,000. AID 1487; active = well fitted inhibition curve with a large enough effect in the signal ratio, with a control signal flat, not every such curve was filed as active; inconclusive = small, poorly fitted or top-dose-only effect, or effect the other way, or a change in a side signal; the % refers to the signal ratio; also: potency is read from the fitted curve at half-maximal effect
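S3 HeLa cells stably expressing lamin A-EGFP splicing minigene plus DsRed2, 600 cells/well, 48 h compound exposure at 37C. Laser-scanning cytometry; analysed as GFP (500-530 nm)/RFP (575-640 nm) total intensity ratio; 0.5% DMSO vehicle.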
* = called active by the depositor; u = inconclusive; x = no result given; ! = not confirmed by another sample; [ ] = dose if it differs, or a comment. Unless noted, calls follow the shape of the dose curve; as a rule, active = well fitted inhibition curve with a large enough effect (not every such curve was filed as active); inconclusive = small, poorly fitted or top-dose-only effect, or another doubt; inactive = no such curve, though single readings can be large or run the other way. Unless noted, % is scaled to controls: 0 for no effect and ±100 for the full control effect.

SMILES | HPGD block | PNC inhibitor | ALDH1A1 inh | ALOX12 inhib | LMNA splice mod
[Cd+2].[Cl-].[Cl-] | 8.9µM* | x | 4µM* | 28µM* | x
Cc1cccc(C)c1OCc1n[nH]c(=S)n1N | x | x | 25µM* | x | u
CCc1ccc(C(=O)NN(C(=O)c2cc(C)cc(C)c2)C(C)(C)C)cc1 | -7% | x | 3% | -1% | x
Cc1cccc(OC(=O)N2CCOCC2)c1 | -5% | u | 8% | -1% | 14%
COc1ccc(N/N=C/c2c(O)n(-c3ccc(C)c(C)c3)c(=O)[nH]c2=O)cc1 | u | 51 | 1.6µM* | -8% | u
O=[As](O)(O)c1ccc(Cc2ccc([As](=O)(O)O)cc2)cc1 | 3.5µM* | x | 2.2µM* | -24%[11.4 µM] | x
CCCCC/C=C\C/C=C\C/C=C\C/C=C\CCCC(=O)N(Cc1ccc(O)c(Cl)c1)Cc1ccc(O)c(Cl)c1 | -3% | x | 3.5µM* | -5%[0.00818 µM] | x
CN(C)c1ccc(P(=O)(Nc2ccc([N+](=O)[O-])cc2)N2CCOCC2)c(NC(=O)c2cccs2)c1 (stereo unspecified) | u | -80* | -6% | -2% | u
O=Cc1cn(Cc2cccc(F)c2)c2ccccc12 | -4% | 6 | 0.56µM* | -2% | u
O=C1NC(=S)N(C2CC2)C(=O)/C1=C/c1ccc2c(c1)CCN2CCCCl | 11µM* | 56 | 0.89µM* | -19% | u
CN(C)c1ncc(/C=C2/C(=O)NC(=S)N(C3CCCCC3)C2=O)cn1 | x | x | u | x | -9%[46 µM]
CCCCC/C=C\C/C=C\C/C=C\C/C=C\CCCC(=O)NCCCC(=O)O | -14% | x | -1% | -9%[0.00818 µM] | x
c1ccc(-c2cc3c(nc2-c2ccccc2)CCNC3)cc1 | x | x | 1%[13.5 µM] | x | x
CC1O[C@@H](O[C@@H]2C(O)C[C@H](O[C@@H]3C(O)C[C@@H](OC4CC[C@@]5(C)C6CC[C@]7(C)C(C8=CC(=O)OC8)CC[C@@]7(O)C6CC[C@@H]5C4)OC3C)OC2C)CC(O)[C@H]1O (stereo partly specified) | -12% | x | -7% | -4% | x
O=C(Nc1ccc(OC(=O)N2CCCC2)cc1)N1CCOCC1 | -9% | -100* | 4% | -13% | -8%
CCOC(=O)C1=C(N)Oc2ccccc2C12C(=O)N(CC(=O)OC)C(CC(=O)OC)=C2C(=O)OC (stereo unspecified) | -2% | 10 | 1.3µM* | 1% | 5%
CCCN1C[C@H](C)N([C@H](c2ccc(C(=O)N(CC)CC)cc2)c2cccc(OC)c2)C[C@H]1C | -2% | x | 3% | 1% | x
Cc1ccc(O)cc1 | -10% | x | 7% | -2% | x
COc1ccc(CC(=O)Nc2ccc3c(C(F)(F)F)cc(=O)oc3c2)cc1OC | -15% | 7 | 7.9µM* | -2% | 5%
CN(C)CC/C=C1\c2ccccc2Sc2ccc(Cl)cc21 | -2% | 72 | 4%[13.5 µM] | 6%[11.4 µM] | u
COc1ccc(C(=O)CN2CCOCC2)cc1F | -7% | 17 | 14µM* | 0% | 7%
C=C(C)C(=O)OCC1CO1 (stereo unspecified) | -9% | x | u | 3% | x
CCCCC/C=C\C/C=C\C/C=C\C/C=C\CCCC(N)=O | -9% | x | -4% | -1% | x
CCCOC(=O)[C@@H]1[C@@H](C(=O)O)[C@H]2CC[C@@H]1O2 | -1% | x | -3%[13.5 µM] | 0%[11.4 µM] | x
CCCN1CC[C@@H]2c3cc(O)ccc3CC[C@H]21 | x | x | x | -2% | x
SMILES | HPGD block | PNC inhibitor | ALDH1A1 inh | ALOX12 inhib | LMNA splice mod
c1cc(CCN2CCCCC2)ccn1 | -5% | x | 11%[13.5 µM] | -4%[11.4 µM] | x
CC(=O)N1CCN(c2ccc([N+](=O)[O-])cc2C=C2C(=O)NC(=O)NC2=O)CC1 | x | 19 | 4% | -4% | u
COC1=CC(=O)O[C@@H](/C=C/c2ccccc2)C1 | -9% | x | 13µM* | 2% | x
Cc1sc(-n2c(C)cc(C=C3C(=O)NC(=O)NC3=O)c2C)c(C#N)c1C | -29% | 24 | 0.63µM* | 0% | -13%
Cc1nonc1-c1nc(-c2nonc2N)n[nH]1 | 14µM* | -26 | -1% | 3% | 6%
Cc1ccc(OCC(=O)NCCN2CCN(C(=O)COc3ccc(C)cc3)CC2)cc1 | -3% | -107* | u | 0% | -2%
CCN(CC)S(=O)(=O)c1ccc(N=Cc2c(O)n(-c3ccccc3)c(=O)[nH]c2=O)cc1 | -26% | u | 22µM* | -4% | 1%
[Cl][Pd][Cl].[S-]C1=C2N=CN[C-]2[NH+]=C[N-]1.[S-]c1ncnc2[nH]cnc12 | 1% | x | -11%[13.5 µM] | x | x
Cc1cccc(-n2c(O)c(C=Nc3ccc(S(N)(=O)=O)cc3)c(=O)[nH]c2=O)c1 | x | x | -4% | x | x
CCCCC/C=C\C/C=C\C/C=C\C/C=C\CCCC(=O)NC(C)C(=O)O (stereo unspecified) | -6% | x | -4% | 2% | x
COc1ccc(N=Cc2c(O)n(-c3ccc(C)cc3)c(=O)[nH]c2=O)cc1 | x | x | u | x | -5%[46 µM]
Clc1ccc(N2C[C@H]3CC[C@@H](C2)N3)nn1 | x | x | x | -10% | x
Cc1cc(C)nc(/N=C/c2c(O)n(C)c(=O)n(C)c2=O)n1 | -4% | -4 | u | -2% | 12%
Cc1cc(C)c(C(=O)CN2CCOCC2)c(C)c1 | -10% | -11 | 10µM* | -4% | 3%
C=CCN1C(=O)/C(=C\c2ccc(N3CCOCC3)o2)C(=O)NC1=S | -23% | 5 | 18µM* | -3% | 13%
C=CCN1C(=O)/C(=C/c2ccc3c(c2)CCCN3CCC)C(=O)NC1=S | 14µM* | 12 | 1.3µM* | -18% | -5%
O=C(c1cc([N+](=O)[O-])ccc1N1CCNCC1)N1CCOCC1 | -24% | 5 | u | -4% | -10%
CCCCCOC(=O)c1ccccc1C(=O)OCCCCC | -4% | x | -4% | -2% | x
O=C1c2ccccc2C(Nc2ccc(S(=O)(=O)N3CCCCCC3)cc2)N1c1ccccn1 (stereo unspecified) | -7% | -93* | 0.79µM* | 6% | -2%
CCn1c(C)cc(/C=C2\C(=O)NC(=O)N(c3ccccc3C)C2=O)c1C | x | x | -13% | x | -6%[46 µM]
CCCCC/C=C\C/C=C\C/C=C\C/C=C\CCCC(=O)NCC(=O)O | 28µM*! | x | 5% | 3%[0.00818 µM] | 6%
CC1N(P(=O)(c2ccccc2)c2ccccc2)CC(O)(c2ccccc2)CC12CC2 (stereo unspecified) | -7% | x | -3% | -2% | x
CCCCC/C=C\C/C=C\C/C=C\C/C=C\CCCC(=O)Nc1ccc(O)cc1 | 35µM* | x | u | -20% | 19%[46 µM]
N#CC1(O)CCCCC1 | -5% | x | 28µM* | 1% | x
N[C@@H](CSC1c2ccccc2-c2ccccc21)C(=O)O | -4% | x | 7%[13.5 µM] | 3%[11.4 µM] | x
SMILES | HPGD block | PNC inhibitor | ALDH1A1 inh | ALOX12 inhib | LMNA splice mod
COc1cccc(-n2c(O)c(C=NCCN3CCOCC3)c(=O)[nH]c2=O)c1 | -5% | 57 | 10% | 1% | 5%
COc1cc2cc(c1Cl)N(C)C(=O)C[C@H](OC(=O)C(C)C)[C@]1(C)O[C@@H]1[C@@H](C)[C@H]1C[C@](O)(NC(=O)O1)[C@@H](OC)/C=C\C=C(\C)C2 | -4% | x | 0%[13.5 µM] | 0%[11.4 µM] | x
Oc1c(Cl)cccc1Cl | -14% | x | 15% | -2% | x
O=C(/C=C/c1ccc2c(c1)OCO2)c1c(O)n(CCC2=CCCCC2)c(=O)[nH]c1=O | -19% | 44 | 32µM* | -2% | -10%
Clc1cc(Cl)c(Cl)c(Cl)c1 | -22% | x | u | 1% | x
COc1ccc(CCNCc2ccc(C)s2)cc1OC | x | x | 2% | x | 14%[46 µM]
O=Cc1ccccc1 | -9% | x | 3.2µM* | 1% | x
